Source: PubChem BioAssay AID588342 (National Center for Advancing Translational Sciences (NCATS), 2011)
Screen size: about 360,000 compounds; about 25,000 (6.9%) were called active. Inconclusive results (about 9%) are left out. The sample as a whole holds a higher share of actives than the screen did. A number with no mark means an inactive call. The call rests on the fitted dose curve; in most records, active means well fitted inhibition curve with a large enough effect; inconclusive means small, poorly fitted or top-dose-only effect; inactive means flat fitted curve, though single readings scatter.

These compounds were tested against Luciferin 4-monooxygenase (Photinus pyralis) (UniProt P08659) (assay: qHTS profiling assay for firefly luciferase inhibitor/activator using purifed enzyme and Km concentrations of substrates (counterscreen for miR-21 project)). Conditions: purified FLuc, luminescence inhibition; series mostly up to 57.5 µM; activity change, negative = inhibition: at the top concentration.
How it was run: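 Purified P. pyralis luciferase (10nM final) with 10uM D-luciferin and 10uM ATP (Km levels) in 50mM Tris acetate pH 7.5, 10mM Mg acetate, 0.01% Tween-20, 0.05% BSA; qHTS 6-point titration, ~60 µM downward; luminescence read.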
Further: nearly all actives have a fitted effect of over 55% in size.
Potency means the concentration at half of the fitted maximal effect.
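Wherever activity change, negative = inhibition is given: plate controls were vehicle for no effect and reference inhibitor for full effect.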

Chain of Luciferin 4-monooxygenase (Photinus pyralis) (P08659 whole entry, looked up): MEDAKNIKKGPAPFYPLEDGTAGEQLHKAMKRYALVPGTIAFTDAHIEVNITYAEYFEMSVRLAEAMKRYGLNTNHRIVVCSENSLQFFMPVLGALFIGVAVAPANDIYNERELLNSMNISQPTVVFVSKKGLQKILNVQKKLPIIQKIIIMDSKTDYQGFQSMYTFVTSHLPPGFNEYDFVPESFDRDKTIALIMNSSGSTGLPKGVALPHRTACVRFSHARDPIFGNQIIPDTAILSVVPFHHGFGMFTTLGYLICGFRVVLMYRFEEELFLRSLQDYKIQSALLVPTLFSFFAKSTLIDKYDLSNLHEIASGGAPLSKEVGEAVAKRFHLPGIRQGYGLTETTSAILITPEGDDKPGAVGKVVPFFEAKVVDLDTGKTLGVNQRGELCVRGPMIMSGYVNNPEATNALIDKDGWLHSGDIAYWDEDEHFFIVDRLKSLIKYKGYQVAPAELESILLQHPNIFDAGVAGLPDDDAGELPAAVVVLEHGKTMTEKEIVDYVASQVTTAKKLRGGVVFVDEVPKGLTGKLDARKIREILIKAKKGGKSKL

| SMILES | activity change, negative = inhibition | Potency |
| --- | --- | --- |
| CC1CCCCC12NC(=O)N(CC(=O)Nc1ccc(S(=O)(=O)Nc3ncccn3)cc1)C2=O (centres undefined) | 0.431% | – |
| N/C(=N\OC(=O)CCC1CCCCC1)c1ccccn1 | – | 0.536 µM (active) |
| CSc1ccc(/C=N/NC(=O)c2cccc(Cl)c2)cc1 | – | 5.36 µM (active) |
| COc1ccc(C(=O)OCC(=O)NC(=O)CCSc2ccccc2)cc1 | -10.5% | – |
| Cc1ccc(-n2nc3c(c2NC(=O)c2ccc4c(c2)OCO4)CSC3)c(C)c1 | 0.872% | – |
| Oc1ccc(Br)cc1/C=N/Nc1ccccn1 | – | 8.49 µM (active) |
| Cc1cc(C)cc(OCC(=O)NNC(=O)c2cc3ccccc3oc2=O)c1 | -3.62% | – |
| O=C(CO/N=C/c1ccc(OC(F)F)cc1)NCc1ccc(F)cc1 | -10.7% | – |
| CC[N+]1(CC)CC2=Cc3ccccc3CC2C1 (centres undefined) | -0.581% | – |
| COCCn1c(CCC(=O)Nc2cc(C)ccc2C)nc2cccnc21 | -0.522% | – |
| CC(C)CNC(=S)NC(=O)c1ccc(Cl)cc1 | – | 12 µM (active) |
| CCc1ccc(-n2nc(C)c3c(C)cc(=O)n(CC(=O)Nc4ccc(F)cc4C)c32)cc1 | 1.92% | – |
| COc1cccc(-n2c(SCC(=O)c3c[nH]c4ccccc34)nc3ccccc3c2=O)c1 | 3.3% | – |
| CC(C)(C)c1ccc(C(=O)NCCC(=O)NCc2ccco2)cc1 | -13.9% | – |
| Cc1ccccc1C(=O)Nc1nnc(S(=O)(=O)N(C)c2ccc(Cl)cc2)s1 | -8.25% | – |
| CCOC(=O)CSc1nnc(CNc2nc(-c3ccccc3)cs2)n1C | 3.55% | – |
| C/C(=N\c1nc2ccccc2n1C)c1cc(Cl)ccc1O | 1.93% | – |
| CC(OC(=O)/C=C/c1ccccc1)C(=O)NC1CCCCC1C (centres undefined) | 3.73% | – |
| C#CCOc1ccc(/C=C2/C(=O)NN(c3ccccc3)C2=O)cc1OC | – | 0.849 µM (active) |
| CC(C)CNS(=O)(=O)c1ccc(C(=O)Nc2ccc3c(c2)OCO3)cc1 | 0.691% | – |
| CN(CC(=O)Nc1cccc(F)c1)CC(=O)Nc1cccc([N+](=O)[O-])c1 | 6.15% | – |
| CC(C)(C)c1ccc(CN2C(=O)c3ccccc3S2(=O)=O)cc1 | -16.2% | – |
| CCOCCCNC(=O)c1c(NC(=O)Cc2coc3ccc(C)cc23)sc2c1CCC2 | -9.67% | – |
| O=c1oc2ccc(C#CC3(O)CCCCC3)cc2cc1-n1cc(-c2ccsc2)nn1 | -1.06% | – |
| COC(=O)c1cc(NC(=O)c2nn(C)c(=O)c3ccccc23)cc(C(=O)OC)c1 | 3.92% | – |

| SMILES | activity change, negative = inhibition | Potency |
| --- | --- | --- |
| CSc1ccc(CCNC(=O)c2cc(C)nc3c2c(C)nn3-c2cccc(F)c2)cc1 | -1.61% | – |
| Cc1c(C(=O)Nc2cccc(Cl)c2)cn2c(nc3ccccc32)c1C#N | 0.605% | – |
| C/C=C/C=C/C(=O)O | 3.4% | – |
| Cc1ccc(N2C(=O)C3N=NN(CC(=O)N4N=C(c5cccc6ccccc56)CC4c4ccccc4)C3C2=O)cc1 (centres undefined) | -0.523% | – |
| C/C(=N\Nc1nc(Nc2ccccc2)nc(N2CCOCC2)n1)c1cccs1 | – | 19 µM (active) |
| Cc1ccc(C2=Nc3c(ccc4ccccc34)C(c3ccncc3)=NN2)cc1 | 3.9% | – |
| O=c1c(-c2cccc(Cl)c2)c[nH]n1-c1ccccc1 | – | 26.9 µM (active) |
| O=C(CN1C(=O)CCn2nc(-c3ccccc3)cc21)NCc1ccccc1 | 2.85% | – |
| CCOc1ccc(N(C)S(=O)(=O)c2cc(-c3cnc(C)o3)ccc2OC)cc1 | -13.9% | – |
| CCn1c2ccc(F)cc2c2nnc(SCCN3CCOCC3)nc21 | 4.01% | – |
| O=C(OCc1nnc(-c2ccccc2)o1)c1cc(=O)[nH]c2ccccc12 | 4.33% | – |
| COCC(=O)N=Nc1c(O)[nH]c2ccccc12 | 1.4% | – |
| Cc1c(CCOC(=O)CC23CC4CC(CC(C)(C4)C2)C3)sc[n+]1Cc1ccc([N+](=O)[O-])cc1 | 5.92% | – |
| COc1ccc(-c2noc(CN(C)S(=O)(=O)c3ccc(C)cc3)n2)cc1 | -2.32% | – |
| COc1ccccc1-c1sc2ccccc2c1-c1ccc(C(C)=O)cc1 | – | 15.1 µM (active) |
| COc1ccc(C(=O)Nc2sc(C)c(C)c2CN2CCOCC2)cc1 | – | 23.9 µM (active) |
| COc1ccccc1C(=O)NC(CCSC)C(=O)NNC(=O)c1csc(N2CCOCC2)n1 (centres undefined) | 2.94% | – |
| O=C(Nc1ccccc1)c1ccc2c(c1)OCO2 | – | 12 µM (active) |
| O=C(NC(=S)Nc1ccc(Cl)cc1Cl)C1CC1 | – | 21.3 µM (active) |
| COc1ccc(-c2cc3nc(C)c(CCC(=O)NC(C)CCc4ccco4)c(C)n3n2)c(OC)c1 (centres undefined) | 1.35% | – |
| CCNS(=O)(=O)c1cc(-c2nnc(Nc3cccc(C(F)(F)F)c3)c3ccccc23)ccc1C | 3.64% | – |
| O=C(Nc1nc2ccc(F)cc2s1)c1nc(SCc2ccccc2F)ncc1Cl | 0.507% | – |
| CC(C)(C)NC(=O)c1cc(NC(=O)c2ccco2)cc(NC(=O)c2ccco2)c1 | -18% | – |
| COc1ccc(-c2nc(Cn3c(=O)cc(C)c4c(C)nn(-c5ccccc5)c43)c(C)o2)cc1OC | -0.0045% | – |
